The text below walks through data of PubChem BioAssay (NCI).

Compounds without any hit were thinned out: in the full panel of roughly 83,000, 20% have a hit.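 96-well plates, one dose, 48 hours. Percent growth reported; active if below 10.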 Values without a mark were called inactive. Calls of active or inactive are those of the source.

What all share (assay): NCI-60 one-dose screen, 48 h (100 = growth as untreated, 0 = no growth, -100 = all killed)
Conditions in all cases: 10 µM unless noted

Assay [1] deals with T-47D breast.
Assay [2] deals with MDA-MB-435 melanoma.
The subject of assay [3] is SW-620 colon.
Assay [4] deals with MCF7 breast.
Assay [5] has as its system HCT-116 colon.
Assay [6] deals with HCC-2998 colon.
Assay [7] concerns BT-549 breast.
For assay [8], the system named is KM12 colon.

Consider `CN(C)CCC(O)(Cc1ccccc1)c1ccccc1` (stereo not drawn), for which the growth in assay [1] is 96.4%; in assay [2] it was 91.8%; in assay [3], 114%; in assay [4], 110%; in assay [5], 103%; in assay [6] it was 87%.

Turning to `O=C(Oc1ccc[nH]c1=O)c1cc([N+](=O)[O-])cc([N+](=O)[O-])c1`, the growth in assay [1] is 109%; in assay [7], 75.6%; in assay [3], 107%; in assay [4] it was 96.2%; in assay [5], 103%; in assay [8], 116%.

Turning to `CNCCNc1nc2ccccc2c2c(=O)c3cc(F)ccc3oc12`, the growth was 96.1% in assay [1]; 69.9% in assay [7]; 33.6% in assay [3]; 45.2% in assay [4]; 27.2% in assay [5]; 71.2% in assay [6]. The growth in assay [8] was 41.8%.

With `N#C/C(=C\c1ccc(Br)cc1)n1nnc2cc(Cl)c(Cl)cc21`, the growth in assay [1] was 18%; in assay [7] it was 22.5%; in assay [3] it was 19.2%; in assay [4], 6.51% (active); in assay [5], 22.2%; in assay [6] it was 35.3%. In assay [8], the growth was 29.7%.

For the molecule `Cc1ccc(NSc2ccccc2[N+](=O)[O-])cc1`, the growth in assay [1] was 27.3%; in assay [7] it was 34.1%; in assay [3], 26.9%; in assay [4] it was 30.4%; in assay [5], 20.3%; in assay [6], 31.4%. In addition, the growth in assay [8] is 20.3%.

`O=C(NCOC(O)C(Cl)(Cl)Cl)NCOC(O)C(Cl)(Cl)Cl` (stereo not drawn): the growth is 89.5% in assay [1]; 101% in assay [7]; 108% in assay [3]; 89.6% in assay [4]; 118% in assay [6]; 109% in assay [8].

On to `CN1CCN(CCCOc2ccc3nc(Nc4cc(Cl)cc(Cl)c4)ccc3c2)CC1`, for which the growth in assay [1] is -68.6% (active); in assay [7], -43.2% (active); in assay [3], -82.1% (active); in assay [4] it was -89.2% (active); in assay [5] it was -78.2% (active); in assay [6] it was -89.2% (active). Also, the growth in assay [8] was -88.7% (active).

With `COc1cc(-c2cccc([N+](=O)[O-])c2)c(-c2nc(-c3ccccc3)c(-c3ccccc3)n2C2CC2)cc1OC`, the growth was 23.9% in assay [1]; 47.2% in assay [7]; 76.3% in assay [3]; 34.8% in assay [4]; 26.8% in assay [5]; 81.2% in assay [6]. Besides, the growth in assay [8] is 67.3%.

On to `CCCCS(=O)(=O)Oc1ccc(-c2nc(C)c(C(=O)OCC)s2)cc1C=O`, for which the growth was 80.6% in assay [1]; 72.2% in assay [7]; 30.2% in assay [3]; 35.6% in assay [4]; 8.67% (active) in assay [5]; 94.4% in assay [6]. Moreover, the growth in assay [8] is 57%.

Take `CC(/C=N/NC(=O)c1cc(-c2ccco2)[nH]n1)=C\c1ccccc1`: the growth in assay [1] was 96.6%; in assay [7] it was 101%; in assay [3], 101%; in assay [4], 99.8%; in assay [5] it was 99.3%; in assay [6], 106%. The growth in assay [8] was 93.9%.

As to `CC(C)(C)N1CC(OC(N)=O)C1`, the growth in assay [1] is 93.3%; in assay [7], 94.4%; in assay [3], 104%; in assay [5], 99.4%; in assay [8], 108%.

Turning to `COc1ccc(C2=NC(=O)NC2c2ccc(OC)cc2)cc1` (stereo not drawn), the growth in assay [1] is 62.5%; in assay [7], 90.6%; in assay [2] it was 9.83% (active); in assay [3], 38.7%; in assay [5], 47%; in assay [8], 41.1%.

With `CC1(C)N=C(N)N=C(N)N1c1cccc(CN)c1`, the growth in assay [1] was 102%; in assay [7], 94.6%; in assay [3], 98.4%; in assay [4], 95.9%; in assay [5], 91.3%; in assay [6] it was 100%. Further, the growth in assay [8] is 101%.

On to `CCCCCCCC/C=C\CCCCCCCC(=O)Oc1cccc2cccnc12`, for which the growth in assay [1] was 54.6%; in assay [7], 65.6%; in assay [3], 59.4%; in assay [4], 89.4%; in assay [5], 32.2%; in assay [6], 106%. Further, the growth in assay [8] was 104%.

`COc1cc(/C=C2\C=C(c3ccccc3)N(CCc3ccccc3)C2=O)cc(OC)c1OC`: the growth in assay [1] was 56.9%; in assay [7], 91.3%; in assay [3], 85.2%; in assay [4], 70.9%; in assay [5], 52.2%; in assay [6], 102%. Also, the growth in assay [8] was 80.6%.

For the molecule `c1ccc2[nH]c(SSc3nc4ncncc4[nH]3)nc2c1`, the growth in assay [1] is 46.5%; in assay [7] it was 46.7%; in assay [3], 36.3%; in assay [4], 9.76% (active); in assay [5] it was 20.8%; in assay [6], 18.2%. Further, the growth in assay [8] was 15.1%.

For `CCn1c(Sc2nnc(Nc3ccccc3)s2)nc2c1c(=O)n(C)c(=O)n2C`, the growth in assay [1] is 87.2%; in assay [7] it was 87.1%; in assay [3] it was 97.6%; in assay [4] it was 98.6%; in assay [5], 94.7%; in assay [6] it was 92.7%. Besides, the growth in assay [8] was 110%.

In the case of `C=C1C(=O)O[C@H]2[C@H]1CC/C(C(=O)NCCCCCCCCNC(=O)/C1=C/CC[C@@]3(C)O[C@H]3[C@H]3OC(=O)C(=C)[C@@H]3CC1)=C\CC[C@@]1(C)O[C@@H]21`, the growth in assay [1] was 28.4%; in assay [7], 51%; in assay [3], 14.2%; in assay [4], 37.9%; in assay [5] it was 29.7%; in assay [6], 97.2%. For the same molecule, the growth in assay [8] is 93.1%.

Regarding `CCCCCOC(=O)c1ccc(NC(=O)CNCC(C)C)cc1`, the growth in assay [1] is 88.8%; in assay [7] it was 91.8%; in assay [3], 98.5%; in assay [4] it was 94.3%; in assay [5] it was 84.9%; in assay [6], 97.9%. Further, in assay [8], the growth is 104%.

As for `Cc1ccc(/C=C(\C#N)n2nnc3cc(Cl)c(Cl)cc32)cc1`, the growth was 15.1% in assay [1]; 7.89% (active) in assay [7]; 16.3% in assay [3]; 6.58% (active) in assay [4]; 8.31% (active) in assay [5]; 13.6% in assay [6]. Also, in assay [8], the growth was 0.682% (active).

`CCN(CC)c1ccc(Nc2ccc(CC(=O)c3ccccc3)cc2)cc1`: the growth in assay [1] is 74.3%; in assay [7], 82.4%; in assay [3], 89.9%; in assay [4] it was 83.6%; in assay [5] it was 82.4%; in assay [6], 94.9%. Moreover, the growth in assay [8] is 74.9%.

With `Cc1cc(C)on1`, the growth was 94.4% in assay [1]; 99.5% in assay [2]; 110% in assay [3]; 96.6% in assay [4]; 110% in assay [5]; 94.5% in assay [6].

Regarding `CCOC(=O)c1ccc(-c2ccc3cc(OC)ccc3c2)nc1C`, the growth in assay [1] is 91.6%; in assay [7], 104%; in assay [3], 102%; in assay [4], 93%; in assay [5], 78.1%; in assay [6] it was 101%. Moreover, in assay [8], the growth is 100%.

For `Cc1ccc(-n2nnc(C3=NCCc4c3[nH]c3ccc(Cl)cc43)c2C)cc1`, the growth was 35.7% in assay [1]; 85.3% in assay [7]; 64.8% in assay [3]; 77.8% in assay [4]; 71.6% in assay [5]; 75.5% in assay [6]. Moreover, the growth in assay [8] was 57.3%.

On to `CCN(CC)CCOC(=O)N1c2ccccc2Sc2ccccc21`, for which the growth in assay [1] was 94%; in assay [7], 92.1%; in assay [3] it was 94.4%; in assay [4], 99.5%; in assay [5] it was 81.7%; in assay [6], 102%.

In the case of `Cc1c(C(=O)O)nnn1-c1nccs1`, the growth was 90.4% in assay [1]; 96.4% in assay [7]; 94% in assay [3]; 99.6% in assay [4]; 89.5% in assay [5]; 113% in assay [6]. For the same molecule, the growth in assay [8] was 98.8%.

Consider `O=C1C2=C(CCN(Cc3ccccc3)C2)N2CCN=C2N1Cc1ccc(C(F)(F)F)cc1`, for which the growth was 24.1% in assay [1]; 32% in assay [7]; 37% in assay [3]; 21.2% in assay [4]; 23% in assay [5]; 23.9% in assay [6]. For the same molecule, the growth in assay [8] is 39.4%.

For the molecule `O=C1Nc2ccccc2SC1C1SC(=S)N(Cc2ccccc2)C1=O` (stereo not drawn), the growth in assay [1] is 24.1%; in assay [7], 42.4%; in assay [3], 20.9%; in assay [4], 17.8%; in assay [5], 42.8%; in assay [6], 136%. In addition, in assay [8], the growth was -48.5% (active).

In the case of `N[C@@H]1CCC[C@H]1NCCCCN1C(=O)c2cccc3cccc(c23)C1=O`, the growth is 86.3% in assay [1]; 78.9% in assay [7]; 38% in assay [3]; 70% in assay [4]; 50.3% in assay [5]; 60.1% in assay [6]. Besides, in assay [8], the growth was 63.5%.

With `Nc1nc(Nc2ccc(Cl)cc2)nn1S(=O)(=O)c1ccc(-c2ccc(F)cc2)cc1`, the growth in assay [1] is 68.6%; in assay [7] it was 108%; in assay [3] it was 95.5%; in assay [4], 58.2%; in assay [5] it was 75.1%; in assay [6], 82.9%. For the same molecule, the growth in assay [8] was 61.2%.

With `Cc1nc(Nc2ccc(NC(=S)Nc3ccccc3)cc2)nc2nc(Nc3cccc(Cl)c3)[nH]c(=O)c12`, the growth in assay [1] is 89.1%; in assay [2] it was 108%; in assay [3] it was 98.3%; in assay [4], 89.8%; in assay [5], 94.4%; in assay [6], 114%.

Take `COc1ccc(-c2cc(-c3cc(OC)ccc3OC)[nH]c(=O)c2C#N)cc1`: the growth was 63.8% in assay [1]; 48.7% in assay [7]; 1.49% (active) in assay [2]; 26.7% in assay [3]; 29.9% in assay [5]; 75.9% in assay [6]. Further, the growth in assay [8] was 51.4%.

For the molecule `CN(C)c1ccc(/C=C/c2c(F)cccc2F)cc1`, the growth in assay [1] is 58.3%; in assay [2] it was 101%; in assay [3], 104%; in assay [4], 49.7%; in assay [5], 91.8%; in assay [6], 95.1%. Besides, the growth in assay [8] is 91.7%.

As for `Cc1cc(=O)c2cc3nc(-c4cccnc4)oc3c(Br)c2o1`, the growth in assay [1] is 201%; in assay [2] it was 107%; in assay [3] it was 99.5%; in assay [4], 94.9%; in assay [5], 99.9%; in assay [6], 106%. Besides, in assay [8], the growth was 109%.

On to `O=C(CCCCCCCn1cc(-c2cccnc2)nn1)Nc1ccccc1-c1ccccc1`, for which the growth is 28% in assay [1]; 22.5% in assay [2]; 20.6% in assay [3]; 38.5% in assay [4]; 0.699% (active) in assay [5]; 38.1% in assay [6]. Further, in assay [8], the growth was 29.4%.

Turning to `COc1cccc(/C=C2\COc3ccc(O)cc3C2=O)c1OC`, the growth was 74.8% in assay [1]; 19.7% in assay [2]; 30.5% in assay [3]; 12.2% in assay [4]; 34.3% in assay [5]; 94.1% in assay [6]. The growth in assay [8] is 7.8% (active).
